Results published in PubChem BioAssay.
The source made the active and inactive calls.

Assay: S. pombe growth modifiers, basal conditions – strain 972, OD600, 24 h, no modulator, primary screen (AID 1090);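 further: basal condition with compound alone and no growth modifier present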
Conditions: S. pombe 972 growth, higher = more signal, called active from +8 up or from −8 down
Further: test concentration not given here.

SMILES | z-score
C=CCNC(=O)[C@@H]1[C@H]2C(=O)O[C@H](c3ccccc3)[C@H](c3ccccc3)N2[C@H](c2ccc(O)cc2)[C@@]12C(=O)N(C(=O)OCCOC)c1ccc(C#CC3=CCCCC3)cc12 | 0.428 (inactive)
C#Cc1cc2ccccc2oc1=O | -7.83 (inactive)
COc1cc(NN2C(C(O)c3cc(OC)c(OC)c(OC)c3)C=CC3C(=O)N(C)C(=O)C32)cc(OC)c1OC (stereo not given) | -0.724 (inactive)
CO[C@H]1O[C@H](CO)[C@@H](OC(=O)Nc2ccccc2)[C@H](OC(=O)c2cc3ccccc3[nH]2)[C@H]1OC(=O)c1cc2ccccc2[nH]1 | -0.562 (inactive)
CCOC(=O)C[C@H]1[C@H](OC(=O)Cc2ccc3c(c2)OCO3)[C@@H](NC(=O)c2ccc3ccccc3n2)c2cc(OCCCO)ccc2N1C(=O)c1ccc2ccccc2n1 | -1.99 (inactive)
COc1ccc(C#Cc2ccc3c(c2)[C@]2(C(=O)N3)[C@H](c3ccc(OCCO)cc3)N3[C@H](c4ccccc4)[C@H](c4ccccc4)OC(=O)[C@H]3[C@@H]2C(=O)NC[C@H](O)c2ccccc2)cc1 | 2.39 (inactive)
NCCCCCNC(=O)[C@H]1C[C@H]2C(=O)N3CCC[C@H]3C(=O)N2[C@H]1c1cccc(OCCO)c1 | -1.53 (inactive)
CO[C@H]1O[C@H](CO)[C@@H](OC(=O)Nc2ccc(Br)cc2)[C@@H]2OC(=O)[C@@H](Cc3ccccc3)C/C=C/C[C@H](Cc3ccccc3)C(=O)O[C@@H]12 | -0.295 (inactive)
CCOC(=O)[C@@H]1CCCCN1C(=O)C(=O)OC | 0.656 (inactive)
O=C(Cc1ccccc1)[C@H]1C2C=CCCC(c3ccccc3)=C2CN1Cc1ccccc1 (stereo not given in full) | -1.29 (inactive)
CCOC(=O)C[C@H]1[C@H](OC(=O)Cc2ccc3c(c2)OCO3)[C@@H](NC(=O)C2CCCCC2)c2cc(OCCCO)ccc2N1C(=O)c1ccccc1 | -0.432 (inactive)
C=C[C@H](C)[C@H](OC(=O)Nc1ccc(SC)cc1)c1ccc(OCCO)cc1 | -2.34 (inactive)
CCCCC(CC)C(O)C1C=CC2C(=O)N(c3ccccc3)C(=O)C2N1Nc1ccccc1F (stereo not given) | 1.53 (inactive)
Cc1ccc(C(C)CC(O)C2C=CC3C(=O)N(c4ccccc4)C(=O)C3N2Nc2ccccc2)o1 (stereo not given) | -0.132 (inactive)
CCOC(=O)C1=C[C@@H](C(C)(C)C)N(S(=O)(=O)c2ccc(C)cc2)[C@H]1c1cccc2ccccc12 | 2.75 (inactive)
CC(C)N1C(=O)C[C@@](C(=O)NC2CC2)(c2ccc([N+](=O)[O-])cc2)[C@H]1c1ccc(CO)cc1 | -1.08 (inactive)
COC(=O)c1c(CC[C@@H](CO)NC(=O)N2CCC[C@H]2Cn2cc(C3(O)CCCCC3)nn2)oc(C(C)=O)c1C(=O)OC | -0.154 (inactive)
NC(=O)NCC#Cc1ccc2c(c1)[C@]1(C(=O)N2)[C@H](c2ccccc2OCCO)N2[C@H](c3ccccc3)[C@H](c3ccccc3)OC(=O)[C@H]2[C@@H]1C(=O)NC[C@H](O)c1ccccc1 | 1.32 (inactive)
CN(C)C(=O)[C@]1(CCC(=O)OC(C)(C)C)N=C(c2ccc(OCCCO)cc2)O[C@@H]1c1ccccc1CN=[N+]=[N-] | -1.65 (inactive)
Cc1ccccc1C(O)C1C=CC2C(=O)NC(=O)C2N1Nc1ccccn1 (stereo not given) | 0.459 (inactive)
COCCOC(=O)N1C(=O)[C@@]2(c3ccccc31)[C@H](C(=O)NC[C@H](O)c1ccccc1)[C@H]1C(=O)O[C@H](c3ccccc3)[C@H](c3ccccc3)N1[C@@H]2c1ccc(O)cc1 | 0.259 (inactive)
CC1CC/C=C\[C@H]2OC34C=CCN(C(C)C)C(=O)[C@H]3N(CCO)C(=O)[C@@H]4C2C(=O)O1 (stereo not given in full) | -0.486 (inactive)
CCOC(=O)C=Cc1cccc(C)c1O | -11.5 (active)
CCCCCCCCCCC(O)C1C=CC2C(=O)N(c3ccccc3)C(=O)C2N1Nc1ccc(C#N)cc1 (stereo not given) | 0.53 (inactive)
COCC(=C=CC[C@H](O)c1ccc(CO)o1)CCO | 0.0793 (inactive)

Assay: budding yeast growth modifiers under rapamycin – strain BY4716, OD600, 96 h, primary screen (AID 1091)
Conditions: S. cerevisiae BY4716 + rapamycin, higher = more signal, called active from +8 up or from −8 down

SMILES | z-score
CCCC1(C(=O)OC)C=C2C(=C(C)C(=O)C2C)CN1 (stereo not given) | 0.578 (inactive)
NCCCCCNC(=O)[C@@H]1C[C@@H]2C(=O)N[C@@H](CCCCN)C(=O)N2[C@@H]1c1ccc(O)cc1 | 3.76 (inactive)
CCCN1C(=O)[C@]2(Cc3ccccc31)N=C(c1ccc(OCCCO)cc1)O[C@@H]2c1ccccc1 | 1.44 (inactive)
CCN(CC)c1ccc(N2CC=CC34O[C@@H]5/C=C\CCCOC(=O)C5[C@H]3C(=O)N(C(C)CO)[C@@H]4C2=O)cc1 (stereo not given in full) | -0.497 (inactive)
NC(=O)[C@H]1[C@@H]2C(=O)O[C@@H](c3ccccc3)[C@@H](c3ccccc3)N2[C@@H](c2ccc(OCCO)cc2)[C@]12C(=O)Nc1ccc(C#CCCO)cc12 | 3.63 (inactive)
CC(C)C(CO)N1C(=O)[C@@H]2[C@H]3C(=O)OCC=C[C@H]3OC23C=CCN(c2ccc(Cl)cc2)C(=O)[C@@H]13 (stereo not given in full) | 1.25 (inactive)
C=CCNC(=O)[C@@H]1[C@H]2C(=O)O[C@H](c3ccccc3)[C@H](c3ccccc3)N2[C@H](c2ccccc2OCCO)[C@@]12C(=O)Nc1ccc(C#CCC(C(=O)OC)C(=O)OC)cc12 | 3.72 (inactive)
COc1ccc(C#Cc2ccc3c(c2)[C@]2(C(=O)N3)[C@H](C(=O)O)[C@H]3C(=O)O[C@H](c4ccccc4)[C@H](c4ccccc4)N3[C@@H]2c2ccc(O)cc2)cc1 | 0.0118 (inactive)
CCCC[C@@H](O)C1=C(COC)C[C@H]2C(=O)N(Cc3ccccc3)C(=O)[C@H]2[C@H]1CO | 0.719 (inactive)
COC(=O)[C@@]1(Cc2ccc(F)cc2)[C@H]2c3cc(C(=O)N4CCCC4)n(Cc4ccc(C)c(F)c4F)c3C[C@H]2CN1C(=O)c1ccccc1 | 0.378 (inactive)
C=CCNC(=O)[C@@H]1[C@H]2C(=O)O[C@H](c3ccccc3)[C@H](c3ccccc3)N2[C@H](c2ccc(O)cc2)[C@@]12C(=O)N(C(=O)OCCOC)c1ccc(C#CC3=CCCCC3)cc12 | 0.969 (inactive)
C#Cc1cc2ccccc2oc1=O | -1.11 (inactive)
COc1cc(NN2C(C(O)c3cc(OC)c(OC)c(OC)c3)C=CC3C(=O)N(C)C(=O)C32)cc(OC)c1OC (stereo not given) | -0.0522 (inactive)
CO[C@H]1O[C@H](CO)[C@@H](OC(=O)Nc2ccccc2)[C@H](OC(=O)c2cc3ccccc3[nH]2)[C@H]1OC(=O)c1cc2ccccc2[nH]1 | 0.216 (inactive)
CCOC(=O)C[C@H]1[C@H](OC(=O)Cc2ccc3c(c2)OCO3)[C@@H](NC(=O)c2ccc3ccccc3n2)c2cc(OCCCO)ccc2N1C(=O)c1ccc2ccccc2n1 | -0.727 (inactive)
COc1ccc(C#Cc2ccc3c(c2)[C@]2(C(=O)N3)[C@H](c3ccc(OCCO)cc3)N3[C@H](c4ccccc4)[C@H](c4ccccc4)OC(=O)[C@H]3[C@@H]2C(=O)NC[C@H](O)c2ccccc2)cc1 | 4.82 (inactive)
NCCCCCNC(=O)[C@H]1C[C@H]2C(=O)N3CCC[C@H]3C(=O)N2[C@H]1c1cccc(OCCO)c1 | 0.674 (inactive)
CO[C@H]1O[C@H](CO)[C@@H](OC(=O)Nc2ccc(Br)cc2)[C@@H]2OC(=O)[C@@H](Cc3ccccc3)C/C=C/C[C@H](Cc3ccccc3)C(=O)O[C@@H]12 | 3.58 (inactive)

SMILES | z-score
CCOC(=O)[C@@H]1CCCCN1C(=O)C(=O)OC | -0.131 (inactive)
O=C(Cc1ccccc1)[C@H]1C2C=CCCC(c3ccccc3)=C2CN1Cc1ccccc1 (stereo not given in full) | -0.481 (inactive)
CCOC(=O)C[C@H]1[C@H](OC(=O)Cc2ccc3c(c2)OCO3)[C@@H](NC(=O)C2CCCCC2)c2cc(OCCCO)ccc2N1C(=O)c1ccccc1 | 0.36 (inactive)
C=C[C@H](C)[C@H](OC(=O)Nc1ccc(SC)cc1)c1ccc(OCCO)cc1 | 0.375 (inactive)
CCCCC(CC)C(O)C1C=CC2C(=O)N(c3ccccc3)C(=O)C2N1Nc1ccccc1F (stereo not given) | 0.314 (inactive)
Cc1ccc(C(C)CC(O)C2C=CC3C(=O)N(c4ccccc4)C(=O)C3N2Nc2ccccc2)o1 (stereo not given) | 0.144 (inactive)
CCOC(=O)C1=C[C@@H](C(C)(C)C)N(S(=O)(=O)c2ccc(C)cc2)[C@H]1c1cccc2ccccc12 | 2.97 (inactive)
CC(C)N1C(=O)C[C@@](C(=O)NC2CC2)(c2ccc([N+](=O)[O-])cc2)[C@H]1c1ccc(CO)cc1 | 0.601 (inactive)
COC(=O)c1c(CC[C@@H](CO)NC(=O)N2CCC[C@H]2Cn2cc(C3(O)CCCCC3)nn2)oc(C(C)=O)c1C(=O)OC | -1.28 (inactive)
NC(=O)NCC#Cc1ccc2c(c1)[C@]1(C(=O)N2)[C@H](c2ccccc2OCCO)N2[C@H](c3ccccc3)[C@H](c3ccccc3)OC(=O)[C@H]2[C@@H]1C(=O)NC[C@H](O)c1ccccc1 | 3.89 (inactive)
CN(C)C(=O)[C@]1(CCC(=O)OC(C)(C)C)N=C(c2ccc(OCCCO)cc2)O[C@@H]1c1ccccc1CN=[N+]=[N-] | -0.619 (inactive)
Cc1ccccc1C(O)C1C=CC2C(=O)NC(=O)C2N1Nc1ccccn1 (stereo not given) | 0.0715 (inactive)
COCCOC(=O)N1C(=O)[C@@]2(c3ccccc31)[C@H](C(=O)NC[C@H](O)c1ccccc1)[C@H]1C(=O)O[C@H](c3ccccc3)[C@H](c3ccccc3)N1[C@@H]2c1ccc(O)cc1 | 2.83 (inactive)
CC1CC/C=C\[C@H]2OC34C=CCN(C(C)C)C(=O)[C@H]3N(CCO)C(=O)[C@@H]4C2C(=O)O1 (stereo not given in full) | 0.323 (inactive)
CCOC(=O)C=Cc1cccc(C)c1O | -2.54 (inactive)
CCCCCCCCCCC(O)C1C=CC2C(=O)N(c3ccccc3)C(=O)C2N1Nc1ccc(C#N)cc1 (stereo not given) | 2.57 (inactive)
COCC(=C=CC[C@H](O)c1ccc(CO)o1)CCO | 0.244 (inactive)
